Measured values taken from the supplement of paper PMC10681739.

How the values were obtained:
ETS1 [1] = molecular target: T1, ETS1 (UniProt P14921); assay: ETS1 binding intensity (PBM fluorescence), ETS1 alone (arbitrary fluorescence units); higher = stronger binding; details: ETS1 concentration 1 nM; RUNX1 concentration 0 nM
T1 sequence: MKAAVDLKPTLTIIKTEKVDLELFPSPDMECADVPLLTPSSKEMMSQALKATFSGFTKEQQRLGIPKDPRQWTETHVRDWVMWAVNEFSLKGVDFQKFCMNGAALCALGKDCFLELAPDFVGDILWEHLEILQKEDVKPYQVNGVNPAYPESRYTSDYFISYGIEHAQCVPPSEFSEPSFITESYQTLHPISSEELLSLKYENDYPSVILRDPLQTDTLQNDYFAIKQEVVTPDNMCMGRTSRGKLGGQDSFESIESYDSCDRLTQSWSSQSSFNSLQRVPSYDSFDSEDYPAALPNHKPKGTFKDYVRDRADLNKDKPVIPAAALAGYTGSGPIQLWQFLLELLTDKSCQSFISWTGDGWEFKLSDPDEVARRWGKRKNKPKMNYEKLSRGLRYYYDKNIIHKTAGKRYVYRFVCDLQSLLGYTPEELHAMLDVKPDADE

ETS1 [2] = molecular target: T1, ETS1; assay: ETS1 binding intensity (PBM fluorescence) in presence of RUNX1, normalised to ETS1-only experiment (arbitrary fluorescence units); higher = stronger binding; details: ETS1 concentration 1 nM; RUNX1 concentration 25 nM

AGGCAGGGAAGTGGCGCAGAGGAGACCACAGGACAC
ETS1 binding intensity (ETS1 [1]): 563 | ETS1 binding intensity (ETS1 [2]): 803

AGGTACTCACCATTCCGGCGGTTGCTACTGTCACTG
ETS1 binding intensity (ETS1 [1]): 459 | ETS1 binding intensity (ETS1 [2]): 428

TGAGTCATTTCCTGGGTGGGGGCCACAAGACCAGGT
ETS1 binding intensity (ETS1 [1]): 540 | ETS1 binding intensity (ETS1 [2]): 553

GCACAGGAAAAGCTGCTTTCCGCGTGGTAAATTCAA
ETS1 binding intensity (ETS1 [1]): 484 | ETS1 binding intensity (ETS1 [2]): 446

GCGGAGTGTTACGTAGGAAGTGGTTGTGACGTCATT
ETS1 binding intensity (ETS1 [1]): 1190 | ETS1 binding intensity (ETS1 [2]): 1540

GAACATGGTCTCCGCTTCCGCCGCAACCTCGGCCTT
ETS1 binding intensity (ETS1 [1]): 525 | ETS1 binding intensity (ETS1 [2]): 744

GTGTTGGGTGGCTTCCTGCGGCGTTTCCACTCTCGC
ETS1 binding intensity (ETS1 [1]): 605 | ETS1 binding intensity (ETS1 [2]): 504

AAAAAATGGAGGAAGTTACCTCCAGTGGTTTTGTGA
ETS1 binding intensity (ETS1 [1]): 751 | ETS1 binding intensity (ETS1 [2]): 1310

GGGAGGAAGTGTGAAGGGACTTTTGTGGTGAGTGAT
ETS1 binding intensity (ETS1 [1]): 549 | ETS1 binding intensity (ETS1 [2]): 910

GAGAGCTGAGCGGAAGCTCAGCTGTGGGGCTGGTTG
ETS1 binding intensity (ETS1 [1]): 1740 | ETS1 binding intensity (ETS1 [2]): 1990

AAGCTGAAAAGGGGATGTGGTTGCCTGCCTGTGGGA
ETS1 binding intensity (ETS1 [1]): 534 | ETS1 binding intensity (ETS1 [2]): 863

GCGTTTCCCCCTTGGGGTTATAGCAACCACCTCCTC
ETS1 binding intensity (ETS1 [1]): 479 | ETS1 binding intensity (ETS1 [2]): 358

TAAATACCTCACAGGAAATTTGAGGTTGGATGAGAT
ETS1 binding intensity (ETS1 [1]): 2010 | ETS1 binding intensity (ETS1 [2]): 2320

GCAGTCGCTAAGGGCGGAAACCACTGTTTGGGAGCT
ETS1 binding intensity (ETS1 [1]): 2110 | ETS1 binding intensity (ETS1 [2]): 3180

ACCGGAAGGGCGGGGGCGTGGCGAGGTACCGCAGAC
ETS1 binding intensity (ETS1 [1]): 1170 | ETS1 binding intensity (ETS1 [2]): 2850

TGGGAAGGGTGAGGAGGAAGCGGTGGCCTTGCTCTG
ETS1 binding intensity (ETS1 [1]): 604 | ETS1 binding intensity (ETS1 [2]): 604

CGACGTCACTTCCGCTGGTTCAAGCACCGCGAGACT
ETS1 binding intensity (ETS1 [1]): 1900 | ETS1 binding intensity (ETS1 [2]): 1500

TGGCTACCCGGAAGGCGCGTTGGCTGCGGCTACGCA
ETS1 binding intensity (ETS1 [1]): 549 | ETS1 binding intensity (ETS1 [2]): 926
